Most compounds without a hit are left out; they make up all but 32% or so of the library.
PostGolgi yeast = growth inhibition of a yeast mutant, post-Golgi transport screen; post-Golgi transport phenotypic cell assay; inhibition, % at 10 µM; 98,000 compounds, 0.9% hits; AID 739;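 also: yeast cells grown in 1536-well plates; yeast grown about 18 h at 30C before absorbance read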
CYP2C9 inh = blocks human cytochrome P450 2C9 | CYP2C9 Supersomes, luciferin-H conversion, luminescence | inhibition, % at 5 µM | P11712 | AID 777 | 96,000 compounds, 20% hits;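 active = blocking of liver enzyme CYP2C9 beyond about 50% at 5 µM, limit read from the data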
CYP2C9 activ = activators of human CYP2C9; P11712; recombinant CYP2C9, luciferin-H conversion, luminescence; active compounds read high; factor 1 = untreated enzyme, 0 = blocked; activation factor at 5 µM; 96,000 compounds, 1.4% hits; AID 1024;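 active = activation factor of 2 or more for CYP2C9 at a 5 µM dose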;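 also: 0 = sulfaphenazole-blocked wells and 1 = vehicle-only wells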
PostGolgi ctrl = inhibits growth of the yeast control strain | 98,000 compounds, 5% hits | inhibition, % at 10 µM | AID 738 | efflux-deficient yeast background strain, growth absorbance A615, 16 h
CYP2C19 inhib = inhibitors of human CYP2C19 | 96,000 compounds, 21% hits | inhibition, % at 5 µM | CYP2C19 Supersomes, luciferin-H EGE luminescence, 30 min | P33261;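 active = CYP2C19 inhibition above a set limit at 5 µM in the primary screen, cut at about 50% in these data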;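 also: plate controls were negative control wells for no effect and 2.5 mM tranylcypromine positive control for full effect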
Target sequence (P33261 whole entry, looked up): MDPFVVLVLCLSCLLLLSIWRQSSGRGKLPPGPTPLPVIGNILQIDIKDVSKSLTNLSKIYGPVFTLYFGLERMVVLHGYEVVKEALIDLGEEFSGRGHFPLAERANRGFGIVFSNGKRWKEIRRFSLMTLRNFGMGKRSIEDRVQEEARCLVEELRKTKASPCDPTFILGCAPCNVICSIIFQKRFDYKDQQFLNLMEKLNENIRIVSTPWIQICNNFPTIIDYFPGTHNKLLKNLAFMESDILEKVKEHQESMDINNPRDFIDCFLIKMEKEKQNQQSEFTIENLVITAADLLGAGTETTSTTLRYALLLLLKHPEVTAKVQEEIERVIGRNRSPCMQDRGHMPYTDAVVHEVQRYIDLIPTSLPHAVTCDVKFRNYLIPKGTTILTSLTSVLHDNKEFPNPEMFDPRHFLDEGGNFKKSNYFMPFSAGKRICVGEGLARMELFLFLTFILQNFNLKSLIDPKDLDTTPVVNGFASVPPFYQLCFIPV
CYP2C19 act = cytochrome P450 2C19 (human) activation; P33261; recombinant CYP2C19, luciferin-H EGE luminescence; active compounds read high; 0 = fully inhibited enzyme, 1 = untreated enzyme; activation factor at 5 µM; 96,000 tested, under 10 active; AID 1025;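 active = activation factor of at least 2 at 5 µM in the primary screen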;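 also: 0 = wells with 2.5 mM tranylcypromine and 1 = vehicle-only wells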
Numbers without * were called inactive. Rule as the data show it, unless noted: active = inhibition above about 30%; inactive = the rest.

Results for CC(C)(C)n1nc2c(c1NC(=O)c1ccc(S(=O)(=O)N3CCCC3)cc1)CSC2 ?
PostGolgi yeast: 2; CYP2C9 inh: 36; CYP2C9 activ: 0.6; PostGolgi ctrl: 7; CYP2C19 inhib: -11; CYP2C19 act: 1.1

Results for CCNC(=S)NS(=O)(=O)c1ccc(Cl)cc1 ?
PostGolgi yeast: 2; CYP2C9 inh: 17; CYP2C9 activ: 0.8; PostGolgi ctrl: 4; CYP2C19 inhib: 4; CYP2C19 act: 1

How did CCN(CC)CCNc1ncnc2c1[nH]c1ccc(OC)cc12 do in these assays?
PostGolgi yeast: -19; PostGolgi ctrl: 5

How did O=C(OCC#CCSc1nnc(-c2cccc3ccccc23)o1)c1ccco1 do in these assays?
PostGolgi yeast: -10; CYP2C9 inh: -107; CYP2C9 activ: 2.1*; PostGolgi ctrl: 6; CYP2C19 inhib: 2; CYP2C19 act: 1

How did CC(=O)C1=C(C)Nc2ncnn2C1c1ccccc1OCc1ccccc1 (stereo not given) do in these assays?
PostGolgi yeast: -1; CYP2C9 inh: 24; CYP2C9 activ: 0.8; PostGolgi ctrl: 0; CYP2C19 inhib: 54*; CYP2C19 act: 0.5

What do the screens show for `Brc1ccc(-c2nc(-c3ccncc3)no2)o1`?
PostGolgi yeast: -9; CYP2C9 inh: 48; CYP2C9 activ: 0.5; PostGolgi ctrl: -3; CYP2C19 inhib: 91*; CYP2C19 act: 0.1

Results for CCC(CC)c1nnc(NC(=O)CN2C(=O)C3C4C=CC(C4)C3C2=O)s1 (stereo not given) ?
PostGolgi yeast: -3; CYP2C9 inh: 41; CYP2C9 activ: 0.6; PostGolgi ctrl: -11; CYP2C19 inhib: 4; CYP2C19 act: 1

What do the screens show for `Nc1nonc1NC(=O)CSc1nc2ccccc2s1`?
PostGolgi yeast: 14; CYP2C9 inh: 8; CYP2C9 activ: 0.9; PostGolgi ctrl: 12; CYP2C19 inhib: 79*; CYP2C19 act: 0.2

What do the screens show for `O=C(O)CC1NC(=O)N(c2ccc(Cl)cc2)C1=O` (stereo not given)?
PostGolgi yeast: 0; CYP2C9 inh: -22; CYP2C9 activ: 1.2; PostGolgi ctrl: 20; CYP2C19 inhib: -10; CYP2C19 act: 1.1

Results for CCCN1C2=C(C(=O)CC(C)(C)C2)C(c2ccc(F)cc2)C2=C1c1ccccc1C2=O (stereo not given) ?
PostGolgi yeast: 0; CYP2C9 inh: 75*; CYP2C9 activ: 0.3; PostGolgi ctrl: 5; CYP2C19 inhib: -14; CYP2C19 act: 1.1

Results for O=C(Nc1ccc(N2CCN(C(=O)c3ccc(Cl)cc3)CC2)cc1)c1ccc2c(c1)OCCO2 ?
PostGolgi yeast: 5; CYP2C9 inh: -6; CYP2C9 activ: 1.1; PostGolgi ctrl: 18; CYP2C19 inhib: -4; CYP2C19 act: 1

How did COc1ccc(C(=S)Nc2ccc(N(C)C)cc2)cc1 do in these assays?
PostGolgi yeast: -2; CYP2C9 inh: -20; CYP2C9 activ: 1.2; PostGolgi ctrl: -11; CYP2C19 inhib: 30; CYP2C19 act: 0.7

How did Cc1ccc(N(CC(=O)NCc2ccco2)C(=O)CCC(=O)Nc2ccccn2)cc1C do in these assays?
PostGolgi yeast: -6; CYP2C9 inh: 30; CYP2C9 activ: 0.7; PostGolgi ctrl: -8; CYP2C19 inhib: 96*; CYP2C19 act: 0

How did Cc1ccc(C(=O)CNc2nc3c(c(=O)[nH]c(=O)n3C)n2Cc2ccccc2)cc1 do in these assays?
PostGolgi yeast: 4; CYP2C9 inh: 79*; CYP2C9 activ: 0.2; PostGolgi ctrl: 6; CYP2C19 inhib: 88*; CYP2C19 act: 0.1

Results for CC(O)CNc1nc2c(c(=O)n(C)c(=O)n2C)n1Cc1cccc(Br)c1 (stereo not given) ?
PostGolgi yeast: 12; CYP2C9 inh: 60*; CYP2C9 activ: 0.4; PostGolgi ctrl: 2; CYP2C19 inhib: 44; CYP2C19 act: 0.6

What do the screens show for `CC(=O)Nc1ccc(NC(=O)CN(c2ccc(F)cc2)S(=O)(=O)c2ccc3c(c2)OCCO3)cc1`?
PostGolgi yeast: 3; CYP2C9 inh: 30; CYP2C9 activ: 0.7; PostGolgi ctrl: 10; CYP2C19 inhib: 15; CYP2C19 act: 0.9

What do the screens show for `CCOc1cc(S(=O)(=O)N(CC)CC)c(OCC)cc1-n1cnnn1`?
PostGolgi yeast: 28; CYP2C9 inh: 30; CYP2C9 activ: 0.7; PostGolgi ctrl: 0; CYP2C19 inhib: 11; CYP2C19 act: 0.9

What do the screens show for `CC(C)(C)N1CC(c2nc3ccccc3n2CCOc2ccccc2)CC1=O` (stereo not given)?
PostGolgi yeast: 8; CYP2C9 inh: 83*; CYP2C9 activ: 0.2; PostGolgi ctrl: -2; CYP2C19 inhib: 62*; CYP2C19 act: 0.4

What do the screens show for `O=C(NCC1COc2ccccc2O1)c1ccccc1` (stereo not given)?
PostGolgi yeast: -2; CYP2C9 inh: 17; CYP2C9 activ: 0.8; PostGolgi ctrl: 7; CYP2C19 inhib: 95*; CYP2C19 act: 0.1

Results for COC(=O)c1cc(NC2c3ccccc3C(=O)N2c2cccnc2)cc(C(=O)OC)c1 (stereo not given) ?
PostGolgi yeast: 0

What do the screens show for `COc1ccc2nc(SCC(=O)Nc3ccccc3C)[nH]c2c1`?
PostGolgi yeast: -4; CYP2C9 inh: 88*; CYP2C9 activ: 0.1; PostGolgi ctrl: 3; CYP2C19 inhib: 68*; CYP2C19 act: 0.3

What do the screens show for `CCOc1ccc(C2OC34CCCCC3C(C#N)(C#N)C2(C#N)C(=N)O4)cc1OC` (stereo not given)?
PostGolgi yeast: -9; CYP2C9 inh: -11; CYP2C9 activ: 1.1; PostGolgi ctrl: 12; CYP2C19 inhib: 8; CYP2C19 act: 0.9

Results for O=C(NCCN1CCCC1)c1ccc2c(=O)n(CCc3ccccc3)c(=O)[nH]c2c1 ?
PostGolgi yeast: -1; CYP2C9 inh: 13; CYP2C9 activ: 0.9; PostGolgi ctrl: 6; CYP2C19 inhib: 18; CYP2C19 act: 0.8

What do the screens show for `O=C(Cc1ccccc1)NCCc1cccc(Cl)c1`?
PostGolgi yeast: 27; CYP2C9 inh: 48; CYP2C9 activ: 0.5; PostGolgi ctrl: 28; CYP2C19 inhib: 71*; CYP2C19 act: 0.3

How did Cc1ccc(N2C(=O)c3n[nH]c(C)c3C2c2ccccn2)cc1 (stereo not given) do in these assays?
PostGolgi yeast: 1; CYP2C9 inh: 18; CYP2C9 activ: 0.8; PostGolgi ctrl: 13; CYP2C19 inhib: 17; CYP2C19 act: 0.8

Results for COC(=O)C(C)(C(=O)OC)c1ccccc1[N+](=O)[O-] ?
PostGolgi yeast: 0; CYP2C9 inh: 7; CYP2C9 activ: 0.9; PostGolgi ctrl: 1; CYP2C19 inhib: 8; CYP2C19 act: 0.9

What do the screens show for `COc1ccc(NC(=O)CN2CCCC(C)C2)c([N+](=O)[O-])c1` (stereo not given)?
PostGolgi yeast: 8; CYP2C9 inh: 4; CYP2C9 activ: 1; PostGolgi ctrl: 1; CYP2C19 inhib: 18; CYP2C19 act: 0.8

What do the screens show for `CN(C(=O)c1ccccc1Cl)C1CCCCC1`?
PostGolgi yeast: -4; CYP2C9 inh: 37; CYP2C9 activ: 0.6; PostGolgi ctrl: 18; CYP2C19 inhib: 75*; CYP2C19 act: 0.2

Source: PubChem BioAssay (several laboratories)
